Among the test systems are HCT-15 colon; HT29 colon; SNB-75 CNS; SNB-19 CNS; U251 CNS; PC-3 prostate; SK-MEL-5 melanoma; UACC-62 melanoma; LOX IMVI melanoma; SK-MEL-28 melanoma; SK-MEL-2 melanoma; EKVX NSCLC; SN12C renal; TK-10 renal; ACHN renal; CAKI-1 renal; A498 renal; CCRF-CEM leukemia; MOLT-4 leukemia.
Assay in all cases: NCI-60 one-dose screen, 48 h (100 = growth as untreated, 0 = no growth, -100 = all killed)
What all share (conditions): 10 µM unless noted

Results on six compounds are retold here after PubChem BioAssay (NCI).

About 83,000 compounds went through this panel and 20% of them were active in at least one assay; those are over-represented in the sample as a whole.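 Single-dose data. Exposure time 48 hours. Values below 10 considered active.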 A number with no mark means an inactive call. The source made the active and inactive calls.

With `CCOC(=O)C(=CCC(C)C)C(=O)OCC`, the growth was 100% with HCT-15 colon; 104% in the assay with HT29 colon; 93.1% in the assay on SNB-75 CNS; 98.7% in the assay with SNB-19 CNS; 98.8% in the assay on U251 CNS; 95.5% in the assay with PC-3 prostate. Further, the growth in the assay with SK-MEL-5 melanoma was 103%; in the assay with UACC-62 melanoma, 93%; in the assay on LOX IMVI melanoma, 93.3%; in the assay with SK-MEL-28 melanoma it was 107%; with SK-MEL-2 melanoma it was 113%; in the assay on EKVX NSCLC, 112%. Besides, the growth with SN12C renal is 90.5%; in the assay with TK-10 renal, 121%; in the assay on ACHN renal, 103%; with CAKI-1 renal it was 99.4%; in the assay with A498 renal, 76.2%; with CCRF-CEM leukemia, 108%. Moreover, in the assay on MOLT-4 leukemia, the growth is 98.1%.

Consider `COc1ccccc1/C=C1\COc2ccc(O)c(O)c2C1=O`, for which the growth with HCT-15 colon is -13.3% (active); in the assay with HT29 colon, 57.5%; in the assay with SNB-75 CNS, 11.6%; in the assay on SNB-19 CNS it was 43.7%; in the assay with U251 CNS, 15.3%; in the assay on PC-3 prostate, 33.1%. Further, the growth was 41.6% in the assay with SK-MEL-5 melanoma; 14.8% in the assay with UACC-62 melanoma; -30.1% (active) in the assay on LOX IMVI melanoma; 47.9% in the assay on SK-MEL-28 melanoma; 58.5% in the assay with SK-MEL-2 melanoma; 71.6% in the assay with EKVX NSCLC. Moreover, the growth in the assay on SN12C renal was -11% (active); in the assay with TK-10 renal, 35.2%; with ACHN renal, 1.49% (active); in the assay with CAKI-1 renal, 31.9%; in the assay on A498 renal, 109%; in the assay with CCRF-CEM leukemia, 2.74% (active). The growth in the assay with MOLT-4 leukemia is -1.1% (active).

In the case of `COc1ccc(-c2nn3c(-c4cc(F)c(Cl)cc4Cl)nnc3s2)cc1`, the growth with HCT-15 colon is 42%; in the assay on HT29 colon, 5.17% (active); with SNB-75 CNS, 7.7% (active); in the assay on SNB-19 CNS, 40.6%; in the assay with U251 CNS, 35.6%; in the assay on PC-3 prostate, 42.8%. The growth is 20.1% with SK-MEL-5 melanoma; 44.4% in the assay with UACC-62 melanoma; 42.1% in the assay with LOX IMVI melanoma; 36.7% with SK-MEL-28 melanoma; 66.8% in the assay with SK-MEL-2 melanoma; 75.4% in the assay on EKVX NSCLC. For the same compound, the growth was 72.5% in the assay with SN12C renal; 105% in the assay with TK-10 renal; 66.7% in the assay on ACHN renal; 37.7% in the assay on CAKI-1 renal; 65.9% with A498 renal; 9.61% (active) with CCRF-CEM leukemia. Further, in the assay on MOLT-4 leukemia, the growth was 21.6%.

For the compound `Nc1ncnc2c1C(c1ccc([N+](=O)[O-])cc1)c1sc3c(F)cccc3c1O2` (centres undefined), the growth in the assay on HCT-15 colon is 102%; in the assay with HT29 colon, 112%; in the assay on SNB-75 CNS it was 97%; in the assay on SNB-19 CNS, 102%; in the assay with U251 CNS, 92.4%; with PC-3 prostate, 91.6%. Moreover, the growth in the assay on SK-MEL-5 melanoma is 98.4%; in the assay with UACC-62 melanoma it was 81%; in the assay with LOX IMVI melanoma it was 84.2%; in the assay with SK-MEL-28 melanoma, 106%; in the assay on SK-MEL-2 melanoma, 107%; with EKVX NSCLC, 98.4%. Moreover, the growth in the assay on SN12C renal is 97.1%; in the assay with TK-10 renal it was 129%; in the assay with ACHN renal, 89.8%; with CAKI-1 renal it was 74.9%; in the assay with A498 renal it was 97.8%; in the assay with CCRF-CEM leukemia, 94.3%. Also, the growth in the assay with MOLT-4 leukemia is 93.4%.

For `O=C(/C=C/c1cccs1)Nc1ncc(Cc2ccc(Cl)c(Cl)c2)s1`, the growth was 28.9% in the assay with HCT-15 colon; 24.2% in the assay on HT29 colon; 64% with SNB-75 CNS; 71.1% in the assay on SNB-19 CNS; 59% with U251 CNS; 77.6% with PC-3 prostate. The growth is 41.6% in the assay with SK-MEL-5 melanoma; 17.6% in the assay with UACC-62 melanoma; 23.3% in the assay with LOX IMVI melanoma; 63.6% in the assay on SK-MEL-28 melanoma; 77.1% in the assay on SK-MEL-2 melanoma; 57.8% with EKVX NSCLC. Moreover, the growth in the assay on SN12C renal was 79.8%; in the assay with TK-10 renal, 61.5%; in the assay on ACHN renal, 36.4%; in the assay with CAKI-1 renal, 23.8%; in the assay with A498 renal, 57.1%; in the assay on CCRF-CEM leukemia, 68%. In the assay with MOLT-4 leukemia, the growth is 51.4%.

With `CCCCCCCCN(CCCCCCCC)CC(O)c1cc(Cl)ccc1OC` (centres undefined), the growth is 61.8% in the assay with HCT-15 colon; 38.7% with HT29 colon; 76.5% in the assay with SNB-75 CNS; 91.2% in the assay with SNB-19 CNS; 78.6% in the assay with U251 CNS; 71.9% in the assay with PC-3 prostate. Also, the growth with SK-MEL-5 melanoma was 56%; in the assay with UACC-62 melanoma it was 64.6%; in the assay with LOX IMVI melanoma, 13.1%; with SK-MEL-28 melanoma, 80.5%; with SK-MEL-2 melanoma, 80.1%; with EKVX NSCLC it was 59.9%. In addition, the growth in the assay on SN12C renal was 75.4%; in the assay on TK-10 renal it was 96.4%; in the assay with ACHN renal, 71.5%; with CAKI-1 renal, 62.3%; in the assay with A498 renal, 54.8%; in the assay on CCRF-CEM leukemia it was 92.8%. Further, the growth with MOLT-4 leukemia is 79.3%.
